From PubChem BioAssay come the findings set out here.

The structures appear in SMILES notation. Activity calls are given as the source filed them.

In one experiment the target is Albumin (Bos taurus) (UniProt P02769). The experiment is described as follows: compounds binding labelled BSA control protein – biochemical, small-molecule microarray, Alexa647 label, 635/667 nm fluorescence, artefact control for SMM control protein annotation, profiling panel (AID 1118).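 Also: score merges 667 nm emission intensity and signal-to-noise per printed compound spot.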 To be noted: BSA-A647 binding, fluorescence 635 nm, higher = more signal.
Albumin (Bos taurus), sequence (P02769 whole entry, looked up): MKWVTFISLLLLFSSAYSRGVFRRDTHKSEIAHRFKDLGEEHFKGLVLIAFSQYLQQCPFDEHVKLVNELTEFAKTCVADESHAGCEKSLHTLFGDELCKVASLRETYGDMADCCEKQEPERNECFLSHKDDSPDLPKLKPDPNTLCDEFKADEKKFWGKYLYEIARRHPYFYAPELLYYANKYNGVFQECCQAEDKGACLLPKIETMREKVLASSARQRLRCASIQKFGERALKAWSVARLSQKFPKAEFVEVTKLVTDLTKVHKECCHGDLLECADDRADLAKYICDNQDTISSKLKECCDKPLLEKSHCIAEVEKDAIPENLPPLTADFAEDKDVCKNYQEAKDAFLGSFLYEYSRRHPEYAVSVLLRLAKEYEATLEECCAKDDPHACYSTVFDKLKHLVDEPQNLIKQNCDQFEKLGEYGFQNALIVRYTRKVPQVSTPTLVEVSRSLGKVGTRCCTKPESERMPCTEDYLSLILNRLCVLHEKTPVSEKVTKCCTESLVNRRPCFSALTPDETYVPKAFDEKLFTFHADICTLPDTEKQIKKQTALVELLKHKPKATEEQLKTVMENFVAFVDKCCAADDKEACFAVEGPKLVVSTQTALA
Experiment [1] in a line: probe aXIP binding to arrayed compounds – biochemical, NeuroSMM set, 635/667 nm fluorescence, primary screen (AID 1119).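 Also: probe is the protein aXip251-270 applied at 1 µg/mL to compound-printed slides; binding of probe to printed compounds measured as 667 nm fluorescence plus signal to noise.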 To be noted: small-molecule microarray, higher = more signal, called active from +8 up or from −8 down.
Experiment [2] in a line: probe aNOTCH3 binding on compound microarray – biochemical, small-molecule microarray, 635/667 nm fluorescence, primary screen (AID 1120).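 Also: probe is a biotin-tagged antibody raised against NOTCH3 rather than NOTCH3 protein; score merges spot fluorescence near 667 nm with spot signal to noise.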 To be noted: higher = more signal.
Experiment [3] in a line: probe aNOTCH2 binding on compound microarray – biochemical, small-molecule microarray, 635/667 nm fluorescence, primary screen (AID 1121).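 Also: score merges feature fluorescence read at 667 nm with its signal to noise.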 Conditions: higher = more signal.
Experiment [4] has as its target Carbonic anhydrase 2 (Homo sapiens) (UniProt P00918). The experiment is described as follows: compounds binding carbonic anhydrase 2 – biochemical, small-molecule microarray, Alexa647-labelled CAII, profiling panel (AID 1122). Conditions: CAII-A647 binding fluorescence, higher = more signal.
A short description of experiment [5]: COS7 lysate on small-molecule microarray, probe aHis, 635 nm (AID 1123).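 Also: z-score combines 667nm fluorescence intensity with signal-to-noise per printed compound spot.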 To be noted: COS7 cell lysate, fluorescence, higher = more signal.
Experiment [6] can be described thus: probe aLAP1 signal on lysate-treated microarray – cell lysate, small-molecule microarray, COS7 lysate, primary screen (AID 1124).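 Also: lysate comes from COS7 cells expressing LAP1 and is applied at 0.3 µg/mL; score merges spot fluorescence near 667 nm with signal-to-noise over triplicate slides.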 Conditions: probe aLAP1, fluorescence, higher = more signal.
A further experiment concerns Sam68 (KHDRBS1). The experiment is described as follows: compounds binding KHDRBS1 protein – biochemical, small-molecule microarray, 635 nm fluorescence, primary screen (AID 1125).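 Also: score merges 667 nm channel intensity with signal to noise over triplicate slides.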 To be noted: higher = more signal.
The subject of experiment [7] is Chordin-like protein 2 (CHRDL2). The experiment is described as follows: compounds binding chordin-like 2 – biochemical, small-molecule microarray, 635 nm fluorescence, primary screen (AID 1126).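 Also: printed compound slides probed with Chrdl2 protein at 4 µg/mL for 1 h at 4 C; score merges 667 nm emission intensity with signal to noise over three replicate slides.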 Conditions: fluorescence 635 nm, higher = more signal.
For experiment [8], the target named is Concanavalin-A (Canavalia ensiformis) (UniProt P02866). The experiment is described as follows: compounds binding concanavalin A lectin – biochemical, small-molecule microarray, Alexa647 label, 635 nm, artefact control for SMM control protein annotation, primary screen (AID 1127).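 Also: z combines 667 nm emission intensity with signal-to-noise across three replicate slides.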 Conditions: ConA-A647 binding fluorescence, higher = more signal.
Concanavalin-A (Canavalia ensiformis), sequence (P02866 whole entry, looked up): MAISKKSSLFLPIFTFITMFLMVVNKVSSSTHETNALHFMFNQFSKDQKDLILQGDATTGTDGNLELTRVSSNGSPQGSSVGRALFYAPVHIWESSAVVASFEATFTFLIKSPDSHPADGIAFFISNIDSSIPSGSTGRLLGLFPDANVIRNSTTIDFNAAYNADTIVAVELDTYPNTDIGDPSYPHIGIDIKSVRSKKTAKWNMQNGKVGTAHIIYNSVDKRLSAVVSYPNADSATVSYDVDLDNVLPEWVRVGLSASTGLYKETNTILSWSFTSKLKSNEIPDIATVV

For `C=CCNC(=O)[C@H]1[C@@H]2C(=O)O[C@@H](c3ccccc3)[C@@H](c3ccccc3)N2[C@@H](c2ccccc2OCCO)[C@]12C(=O)N(C(=O)OCCOC)c1ccc(C#CC3=CCCCC3)cc12`, the composite z-score with Albumin (Bos taurus) was -0.286; in experiment [2], 0.345; in experiment [3] it was 0.148; in [4], 0.55; in experiment [5] it was 1.33; in [6] it was 1.01. The composite z-score turned out to be 1.3 in the experiment with Sam68 (KHDRBS1), 0.51 in experiment [7] and 0.942 in [8]. Further, the composite Z-score in experiment [1] is -0.0127 (inactive).
Turning to `CCCc1cccc(=O)o1`, the composite z-score with Albumin (Bos taurus) was 0.387; in experiment [2] it was -0.0665; in experiment [3], -0.127; in experiment [4], 0.43; in experiment [5], 0.897; in experiment [6], 0.359. The composite z-score in the experiment on Sam68 (KHDRBS1) came out at 0.699; in [7], 0.221; in experiment [8], 0.828. In addition, the composite Z-score in [1] is -0.75 (inactive).
As to `COc1ccc([Si](C)(C)[C@H]2[C@H](CCn3cc(CCO)nn3)O[C@@]3(C(=O)N(Cc4ccc(N5C(=O)c6cccc7cccc5c67)cc4)c4ccccc43)[C@@H]2C)cc1`, the composite z-score with Albumin (Bos taurus) was 0.627; in [2], 0.0996; in [3], -0.14; in [4] it was 0.345; in [5], 1.04; in experiment [6] it was 0.303. In addition, the composite z-score in the experiment on Sam68 (KHDRBS1) was found to be 1.29; in [7], 0.628; in [8], 0.962. Further, the composite Z-score in [1] is -0.777 (inactive).
Consider `CCOC(=O)C[C@H]1[C@H](OC(=O)c2ccc(C(=O)c3ccccc3)cc2)[C@@H](NC(=O)c2ccc3ccccc3c2)c2cc(OCCCO)ccc2N1C(=O)c1ccccc1`, for which the composite z-score with Albumin (Bos taurus) is 0.362; in experiment [2] it was 0.0893; in experiment [3], 0.127; in experiment [4], 0.197; in experiment [5] it was 1.26; in experiment [6], 0.8. In addition, the results for the composite z-score (in the experiment with Sam68 (KHDRBS1); in experiment [7]; in [8]) were 1.32, -0.257 and 1.04, respectively. Besides, in experiment [1], the composite Z-score is 0.224 (inactive).
For the molecule `CC(C)N1CC=CC23O[C@@H]4C=CCCOC(=O)C4[C@H]2C(=O)N(CCO)[C@@H]3C1=O` (stereo not given in full), the composite z-score in the experiment with Albumin (Bos taurus) was 0.0894; in [2], -0.305; in experiment [3], -0.125; in [4] it was 0.763; in experiment [5], -0.548; in experiment [6], 0.199. In addition, the figures for the composite z-score (with Sam68 (KHDRBS1); in experiment [7]; in experiment [8]) were -0.354, -0.414 and 0.172, respectively. For the same molecule, the composite Z-score in experiment [1] is -0.455 (inactive).
Turning to `CO[C@H]1O[C@H](CO)[C@@H](OC(=O)Nc2ccc(C(F)(F)F)cc2)[C@H](OC(=O)Nc2ccc3c(c2)OCO3)[C@H]1OC(=O)Nc1ccc2c(c1)OCO2`, the composite z-score was found to be 0.72 in the experiment with Albumin (Bos taurus); 0.169 in experiment [2]; 0.0062 in [3]; 0.767 in [4]; 2.67 in experiment [5]; 0.59 in experiment [6]. The composite z-score in the experiment with Sam68 (KHDRBS1) was 1.3; in [7], -0.146; in experiment [8] it was 1.14. Further, the composite Z-score in [1] was 1.42 (inactive).
For `COCCOC(=O)N1C(=O)[C@@]2(c3cc(C#CCNC(N)=O)ccc31)[C@H](C(=O)N1CCCCCCC1)[C@H]1C(=O)O[C@H](c3ccccc3)[C@H](c3ccccc3)N1[C@@H]2c1ccc(O)cc1`, the composite z-score was 0.0763 in the experiment with Albumin (Bos taurus); 0.239 in [2]; -0.0714 in experiment [3]; 0.354 in [4]; 0.654 in experiment [5]; 0.285 in experiment [6]. In addition, the figures for the composite z-score (in the experiment on Sam68 (KHDRBS1); in experiment [7]; in experiment [8]) were 1.11, 0.626 and 1.03, respectively. In addition, the composite Z-score in experiment [1] is 0.559 (inactive).
For `C=C[C@@H](COC(C)=O)NS(=O)(=O)c1ccc(Br)cc1`, the composite z-score is -0.0541 with Albumin (Bos taurus); -0.0728 in experiment [2]; -0.0859 in experiment [3]; 0.28 in experiment [4]; 0.151 in [5]; -0.0973 in experiment [6]. Besides, the composite z-score in the experiment with Sam68 (KHDRBS1) worked out at 0.597; in experiment [7], 0.0699; in [8] it was 0.205. For the same molecule, in experiment [1], the composite Z-score is 0.486 (inactive).
In the case of `O=C1NC(=O)C2C1C=CC(C(O)c1c(F)cccc1Cl)N2Nc1ccccn1` (stereo not given), the composite z-score is 0.179 in the experiment with Albumin (Bos taurus); -0.0009 in [2]; 0.0203 in experiment [3]; 0.805 in experiment [4]; -0.42 in experiment [5]; 1 in experiment [6]. Also, the values for the composite z-score (in the experiment with Sam68 (KHDRBS1); in experiment [7]; in [8]) were 0.0076, 0.676 and -0.453, respectively. Also, in experiment [1], the composite Z-score was -0.527 (inactive).
For `COCCCNC(=O)[C@@]1(Sc2ccc(C)cc2)CC(=O)N(C2Cc3ccccc3C2)[C@@H]1c1ccc(CO)cc1I`, the composite z-score in the experiment with Albumin (Bos taurus) was -1.09; in [2], -0.146; in [3], -0.102; in experiment [4] it was 0.871; in experiment [5], -0.152; in experiment [6], 0.297. Also, the values for the composite z-score (in the experiment on Sam68 (KHDRBS1); in experiment [7]; in experiment [8]) were -0.52, -0.555 and -1.61, respectively. For the same molecule, the composite Z-score in [1] is -0.298 (inactive).
As for `CO[C@H]1O[C@H](CO)[C@@H](OC(=O)c2ccc(Br)cc2)[C@@H]2OC(=O)[C@@H](Cc3ccc4ccccc4c3)C/C=C/C[C@H](Cc3ccc4ccccc4c3)C(=O)O[C@@H]12`, the composite z-score with Albumin (Bos taurus) came out at 0.934; in experiment [2] it was 0.109; in experiment [3], 0.0043; in experiment [4], 0.63; in experiment [5], 1.93; in [6], 0.547. Also, the figures for the composite z-score (in the experiment with Sam68 (KHDRBS1); in experiment [7]; in experiment [8]) were 1.24, -0.517 and 0.275, respectively. Moreover, in [1], the composite Z-score was 0.589 (inactive).
On to `C[C@]1(C(=O)NC2CC2)c2ccccc2C(=O)N(Cc2ccc(OC(F)(F)F)cc2)[C@H]1c1ccc(CO)cc1`, for which the composite z-score with Albumin (Bos taurus) was -0.85; in experiment [2] it was 0.0271; in [3] it was 0.0049; in experiment [4] it was 0.37; in experiment [5], 0.209; in experiment [6], 0.0915. The composite z-score with Sam68 (KHDRBS1) is 0.0003; in experiment [7] it was -1.14; in experiment [8], -0.698. In addition, the composite Z-score in experiment [1] is -0.0189 (inactive).
Regarding `COc1cc(CO)cc(I)c1O[C@H]1C=C(C(=O)NCCO)C[C@@H](N(Cc2ccc(F)cc2)C(=O)C2CCCO2)[C@@H]1O` (stereo not given in full), the composite z-score is -0.53 in the experiment with Albumin (Bos taurus); -0.154 in experiment [2]; -0.0781 in experiment [3]; -0.124 in experiment [4]; -0.248 in experiment [5]; -0.144 in [6]. In addition, the composite z-score was 0.0803 in the experiment with Sam68 (KHDRBS1), 0.325 in experiment [7] and -0.422 in experiment [8]. The composite Z-score in [1] is -0.77 (inactive).
`C=CC[C@@]12N=C(c3ccc(OCCCO)cc3)O[C@@H]1c1ccccc1N(CCS(=O)(=O)c1ccccc1)C2=O`: the composite z-score with Albumin (Bos taurus) was 0.873; in [2], 0.0692; in experiment [3], -0.16; in experiment [4] it was 0.724; in experiment [5] it was 1.78; in [6], 0.551. Moreover, the composite z-score in the experiment with Sam68 (KHDRBS1) stood at 1.31; in experiment [7], 0.992; in experiment [8], 1.17. In addition, in [1], the composite Z-score was -0.32 (inactive).
`[N-]=[N+]=Nc1ccccc1[C@@H]1OC(c2ccc(OCCCO)cc2)=N[C@]1(CCS(=O)(=O)c1ccccc1)C(=O)NCCN1CCOCC1`: the composite z-score was 0.734 in the experiment with Albumin (Bos taurus); 0.178 in [2]; -0.0267 in [3]; 0.485 in experiment [4]; 2.71 in [5]; 0.21 in experiment [6]. Moreover, the values for the composite z-score (with Sam68 (KHDRBS1); in experiment [7]; in experiment [8]) were 1.29, -0.22 and 0.478, respectively. Besides, in experiment [1], the composite Z-score is 0.131 (inactive).
Take `C[C@H]1C2=C3C(CC[C@H]4C(OCc5ccc(F)cc5C(F)(F)F)OC[C@](C)([C@@H]34)N(C(=O)OC(C)(C)C)C2)C(CO)C1CO` (stereo not given in full): the composite z-score in the experiment with Albumin (Bos taurus) was found to be 0.953; in [2] it was 0.266; in [3], 0.0831; in experiment [4], 0.352; in [5], 3.19; in experiment [6], 0.505. For the same molecule, the composite z-score in the experiment with Sam68 (KHDRBS1) is 1.31; in experiment [7] it was -1.44; in [8], 0.862. Further, the composite Z-score in experiment [1] was 1.08 (inactive).
